# According to PubChem BioAssay (EPA / NIEHS):
# Records with an inconclusive call do not appear. Calls of active or inactive are those of the source. The calls were made as follows: active = hit-call score of the fitted dose curve at least 0.9, where 1 is the maximum; inconclusive = response in the unintended direction; inactive = score below 0.9.
# Key:
# [1] = target: Sodium channel protein type 1 subunit alpha (Rattus norvegicus) (UniProt P04774); experiment: NVS_IC_rNaCh_site2: NovaScreen (NVS) Ion Channel Assay for rat Sodium Channel, Site 2 (NaCh) (AID 2283322);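 also: hit means loss of radioligand binding signal relative to DMSO so AC50 marks displacement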
# How it was run: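 Initial duplicate single-point testing at 25 uM, followed by concentration-response runs for actives. Binding of radioligand to rat forebrain membranes quantified after 1 h via filter-based radiodetection.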
# [2] = NVS_IC_rCaBTZCHL: NovaScreen (NVS) Ion Channel Assay for Calcium Channel, Type L, Benzothiazepine Site (CaBTZCHL) (AID 2283337)
# How it was run: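 Rat cortical membrane preparation, cell-free. Radioligand displaced by test chemical; 1.5 h incubation; filtration, scintillation count. DMSO = negative control/baseline. Primary: duplicate, 25 uM; secondary: concentration series.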
# [3] = system: guinea pig Histamine Receptor (H2), gene 100729734; experiment: NVS_GPCR_gH2: NovaScreen (NVS) G Protein-Coupled Receptor Assay for guinea pig Histamine Receptor (H2) (AID 2283342)
# How it was run: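 Guinea pig striatal membrane preparation with specific radioligand; bound counts measured by filtration and scintillation 1 h post-dosing, DMSO as baseline. Chemicals passing a 25 uM duplicate screen were titrated to a 50 uM maximum.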
# [4] = target: rat Glutamate, NMDA Agonist Site (GluNMDA), Grin1 (gene 24408) (UniProt P35439); experiment: NVS_LGIC_rGluNMDA_Agonist: NovaScreen (NVS) Ligand-Gated Ion Channel Assay for rat Glutamate, NMDA Agonist Site (GluNMDA) (AID 2283327)
# How it was run: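 Radioligand displacement at the agonist site on rat forebrain membrane preparations, read by filter scintillation after 1 h. Chemicals were first run at 25 uM in duplicate; those passing threshold were titrated to a 50 uM maximum.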
# [5] = target: human Constitutive Androstane Receptor (CAR), NR1I3 (gene 9970) (UniProt Q14994); experiment: NVS_NR_hCAR_Agonist: NovaScreen (NVS) Nuclear Receptor Binding Assay for human Constitutive Androstane Receptor Agonism (CAR) (AID 2283328)
# How it was run: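 Actives from a 25 uM duplicate screen were retested in singleton concentration series to 50 uM max. Biochemical TR-FRET assay on extracted CAR protein measured 1 h post-dose, with signal increase over DMSO control.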
# [6] = target: rat Peripheral-type Benzodiazepine Receptor (PBR), Tspo (gene 24230) (UniProt P16257); experiment: NVS_MP_rPBR: NovaScreen (NVS) Membrane Protein Assay for rat Peripheral-type Benzodiazepine Receptor (PBR) (AID 2283335)
# How it was run: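 Single-concentration duplicate screening at 25 uM preceded concentration-series retesting of actives. Binding of a specific radioligand to rat kidney membrane PBR was read by filtration radiodetection after 1 h, with plate-wise positive and negative controls.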
# [7] = target: rat Glutamate, MK-801 Agonist Site (GluNMDA_MK801), Grin1 (gene 24408) (UniProt P35439); experiment: NVS_LGIC_rGluNMDA_MK801_Agonist: NovaScreen (NVS) Ligand-Gated Ion Channel Assay for rat Glutamate, MK-801 Agonist Site (GluNMDA_MK801) (AID 2283340)
# How it was run: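 Rat forebrain membrane preparation; MK-801-site radioligand binding read by filtration and scintillation after 1.5 h. Single-point 25 uM duplicate screen, followed by singleton concentration series to 50 uM max; DMSO baseline.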
# [8] = NVS_IC_rCaDHPRCh_L: NovaScreen (NVS) Ion Channel Assay for rat Calcium Channel, Type L, Dihydropyridine Site (CaDHPRCh_L) (AID 2283320)
# How it was run: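 Rat cortex membrane preparation; dihydropyridine-site radioligand displacement read 1 h post-dose by filtration and scintillation. Primary single-point screen 25 uM in duplicate, then concentration series to 50 uM maximum; DMSO as negative control.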
# [9] = target: Voltage-gated inwardly rectifying potassium channel KCNH2 (Homo sapiens) (UniProt Q12809); experiment: NVS_IC_hKhERGCh: NovaScreen (NVS) Ion Channel Assay for human Potassium Channel ERG (KhERGCh) (AID 2283333)
# How it was run: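 Membranes from CHO cells expressing human ERG; displacement of radioligand measured by filtration and scintillation after 0.75 h. Single-concentration duplicate screen at 25 uM, then concentration-response for actives; DMSO baseline.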
# [10] = target: human Peripheral-type Benzodiazepine Receptor (PBR), TSPO (gene 706) (UniProt P30536); experiment: NVS_MP_hPBR: NovaScreen (NVS) Membrane Protein Assay for human Peripheral-type Benzodiazepine Receptor (PBR) (AID 2283331);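 also: hits reduce radioligand binding relative to DMSO baseline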
# How it was run: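 Cell-free radioligand displacement, human colonic membranes, 1 h exposure. Filter radiodetection read-out. Single-concentration duplicates (25 uM), then concentration-response for actives; DMSO negative control.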
# [11] = target: rat Thyrotropin Releasing Hormone Receptor (TRH), Trhr (gene 25570) (UniProt Q01717); experiment: NVS_GPCR_rTRH: NovaScreen (NVS) G Protein-Coupled Receptor Assay for rat Thyrotropin Releasing Hormone Receptor (TRH) (AID 2283329);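 also: hit means lower bound tracer signal versus DMSO baseline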
# How it was run: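 Rat forebrain membrane prep, radioligand displacement, filter scintillation readout at 4 h. Single conc 25 uM, duplicate; actives retested as concentration series. DMSO = negative control/baseline.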
# [12] = target: bovine Gamma-Aminobutyric Acid Type A Receptor Agonist (GABAR Agonist), GABRA1 (gene 780973) (UniProt P08219); experiment: NVS_LGIC_bGABAR_Agonist: NovaScreen (NVS) Ligand-Gated Ion Channel Assay for bovine Gamma-Aminobutyric Acid Type A Receptor Agonist (GABAR Agonist) (AID 2283338)
# How it was run: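 Radioligand binding to bovine cerebellar membranes in agonist format, read by filter-based scintillation counting after 1 h. Primary screen in duplicate at 25 uM, with actives followed in concentration series. Gain of signal versus DMSO.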
# [13] = target: Small conductance calcium-activated potassium channel protein 1 (Rattus norvegicus) (UniProt P70606); experiment: NVS_IC_rKCaCh: NovaScreen (NVS) Ion Channel Assay for rat Potassium Channel, Ca2+ Act., VI (KCaCh) (AID 2283336)
# How it was run: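 Filter-based scintillation counting of radioligand bound to rat forebrain membrane preparations, measured 1 h after compound addition. Primary screen used 25 uM in duplicate, with concentration-response follow-up; signal decrease relative to DMSO marks activity.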
# [14] = target: rat Glycine Receptor, Strychnine-sensitive (GlyRStrySens), Glra1 (gene 25674) (UniProt P07727); experiment: NVS_LGIC_rGlyRStrySens: NovaScreen (NVS) Ligand-Gated Ion Channel Assay for rat Glycine Receptor, Strychnine-sensitive (GlyRStrySens) (AID 2283341)
# How it was run: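 Radioligand displacement on rat spinal cord membranes, 1 hr, filter scintillation read-out. Single-concentration duplicate screen at 25 uM; chemicals meeting threshold (e.g., 30% inhibition) rerun in concentration-response up to 50 uM. Loss of binding fitted versus DMSO.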
# Sequence of rat Peripheral-type Benzodiazepine Receptor (PBR), Tspo (gene 24230) (P16257 whole entry, looked up): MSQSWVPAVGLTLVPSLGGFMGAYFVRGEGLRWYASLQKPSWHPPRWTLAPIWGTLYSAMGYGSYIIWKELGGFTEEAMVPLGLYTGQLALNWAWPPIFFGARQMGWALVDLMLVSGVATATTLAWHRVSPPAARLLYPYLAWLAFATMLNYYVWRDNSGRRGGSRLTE
# Sequence of human Peripheral-type Benzodiazepine Receptor (PBR), TSPO (gene 706) (P30536 whole entry, looked up): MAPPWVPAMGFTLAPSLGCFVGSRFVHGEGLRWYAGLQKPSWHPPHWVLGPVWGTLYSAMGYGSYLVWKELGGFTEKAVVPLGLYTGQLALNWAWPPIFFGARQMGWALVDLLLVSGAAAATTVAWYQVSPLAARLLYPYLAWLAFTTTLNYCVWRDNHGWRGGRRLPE
# Sequence of human Constitutive Androstane Receptor (CAR), NR1I3 (gene 9970) (Q14994 whole entry, looked up): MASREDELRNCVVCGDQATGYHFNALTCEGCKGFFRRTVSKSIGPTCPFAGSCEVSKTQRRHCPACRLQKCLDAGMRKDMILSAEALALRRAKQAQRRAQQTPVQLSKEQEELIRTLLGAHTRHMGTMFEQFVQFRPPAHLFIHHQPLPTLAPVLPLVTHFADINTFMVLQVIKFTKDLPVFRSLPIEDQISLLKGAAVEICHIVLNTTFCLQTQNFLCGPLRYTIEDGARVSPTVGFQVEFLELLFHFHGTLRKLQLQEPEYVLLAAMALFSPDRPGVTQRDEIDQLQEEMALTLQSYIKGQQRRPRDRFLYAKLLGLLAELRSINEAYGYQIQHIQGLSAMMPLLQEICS
# Sequence of bovine Gamma-Aminobutyric Acid Type A Receptor Agonist (GABAR Agonist), GABRA1 (gene 780973) (P08219 whole entry, looked up): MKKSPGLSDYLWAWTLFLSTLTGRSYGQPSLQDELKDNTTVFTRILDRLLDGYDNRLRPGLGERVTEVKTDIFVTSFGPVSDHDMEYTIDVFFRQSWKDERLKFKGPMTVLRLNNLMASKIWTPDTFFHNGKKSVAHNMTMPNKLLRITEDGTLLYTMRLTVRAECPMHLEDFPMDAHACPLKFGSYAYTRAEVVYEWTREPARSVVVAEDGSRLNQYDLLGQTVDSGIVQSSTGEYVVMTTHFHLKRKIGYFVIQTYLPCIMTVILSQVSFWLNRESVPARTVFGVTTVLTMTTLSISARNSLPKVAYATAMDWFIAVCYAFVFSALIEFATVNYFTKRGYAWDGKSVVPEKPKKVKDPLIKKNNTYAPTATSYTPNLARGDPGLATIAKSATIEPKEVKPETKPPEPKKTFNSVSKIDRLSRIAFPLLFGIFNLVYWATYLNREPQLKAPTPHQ
# Sequence of Voltage-gated inwardly rectifying potassium channel KCNH2 (Homo sapiens) (Q12809 whole entry, looked up): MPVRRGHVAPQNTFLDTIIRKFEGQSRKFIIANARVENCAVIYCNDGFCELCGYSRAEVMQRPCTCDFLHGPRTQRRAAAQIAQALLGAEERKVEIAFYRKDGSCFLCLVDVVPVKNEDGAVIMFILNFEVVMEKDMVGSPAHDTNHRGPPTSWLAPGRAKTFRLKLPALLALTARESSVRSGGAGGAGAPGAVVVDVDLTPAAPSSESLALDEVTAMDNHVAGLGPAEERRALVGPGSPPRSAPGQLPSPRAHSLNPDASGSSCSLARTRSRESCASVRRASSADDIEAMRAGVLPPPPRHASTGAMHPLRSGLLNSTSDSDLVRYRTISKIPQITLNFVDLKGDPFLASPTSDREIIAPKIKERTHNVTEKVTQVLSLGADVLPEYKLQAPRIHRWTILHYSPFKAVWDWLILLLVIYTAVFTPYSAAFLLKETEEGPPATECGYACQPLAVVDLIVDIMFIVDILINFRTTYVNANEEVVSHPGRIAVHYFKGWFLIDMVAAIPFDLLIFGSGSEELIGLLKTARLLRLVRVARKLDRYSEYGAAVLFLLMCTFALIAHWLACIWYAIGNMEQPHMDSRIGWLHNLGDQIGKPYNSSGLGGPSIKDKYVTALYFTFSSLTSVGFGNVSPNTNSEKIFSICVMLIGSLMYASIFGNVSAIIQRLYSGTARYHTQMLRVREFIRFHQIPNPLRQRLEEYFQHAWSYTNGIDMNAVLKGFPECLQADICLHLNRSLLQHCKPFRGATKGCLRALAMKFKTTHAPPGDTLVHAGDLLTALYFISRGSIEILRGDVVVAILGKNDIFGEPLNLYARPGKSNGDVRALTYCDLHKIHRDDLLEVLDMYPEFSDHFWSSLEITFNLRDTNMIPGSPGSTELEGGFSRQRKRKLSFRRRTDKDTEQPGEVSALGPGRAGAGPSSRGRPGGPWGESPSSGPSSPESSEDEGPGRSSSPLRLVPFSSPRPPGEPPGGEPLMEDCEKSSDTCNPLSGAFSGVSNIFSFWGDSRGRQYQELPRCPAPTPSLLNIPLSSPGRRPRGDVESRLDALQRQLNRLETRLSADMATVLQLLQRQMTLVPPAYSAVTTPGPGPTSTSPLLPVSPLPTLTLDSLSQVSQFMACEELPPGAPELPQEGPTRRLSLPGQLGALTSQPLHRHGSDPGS
# Sequence of Small conductance calcium-activated potassium channel protein 1 (Rattus norvegicus) (P70606 whole entry, looked up): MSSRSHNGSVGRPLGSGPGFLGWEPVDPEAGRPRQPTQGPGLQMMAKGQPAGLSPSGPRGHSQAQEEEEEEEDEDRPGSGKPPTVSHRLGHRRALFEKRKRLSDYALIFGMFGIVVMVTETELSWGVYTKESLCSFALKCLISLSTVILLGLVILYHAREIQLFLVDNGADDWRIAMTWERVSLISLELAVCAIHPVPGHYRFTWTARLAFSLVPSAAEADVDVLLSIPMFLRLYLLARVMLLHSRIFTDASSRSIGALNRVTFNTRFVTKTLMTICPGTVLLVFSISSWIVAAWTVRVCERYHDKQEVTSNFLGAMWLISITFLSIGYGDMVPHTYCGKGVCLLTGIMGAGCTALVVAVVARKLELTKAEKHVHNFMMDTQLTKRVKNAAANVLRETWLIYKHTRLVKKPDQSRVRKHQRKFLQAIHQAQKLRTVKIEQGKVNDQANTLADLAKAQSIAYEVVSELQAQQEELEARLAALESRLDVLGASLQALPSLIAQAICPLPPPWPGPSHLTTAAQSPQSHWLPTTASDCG
# Sequence of rat Thyrotropin Releasing Hormone Receptor (TRH), Trhr (gene 25570) (Q01717 whole entry, looked up): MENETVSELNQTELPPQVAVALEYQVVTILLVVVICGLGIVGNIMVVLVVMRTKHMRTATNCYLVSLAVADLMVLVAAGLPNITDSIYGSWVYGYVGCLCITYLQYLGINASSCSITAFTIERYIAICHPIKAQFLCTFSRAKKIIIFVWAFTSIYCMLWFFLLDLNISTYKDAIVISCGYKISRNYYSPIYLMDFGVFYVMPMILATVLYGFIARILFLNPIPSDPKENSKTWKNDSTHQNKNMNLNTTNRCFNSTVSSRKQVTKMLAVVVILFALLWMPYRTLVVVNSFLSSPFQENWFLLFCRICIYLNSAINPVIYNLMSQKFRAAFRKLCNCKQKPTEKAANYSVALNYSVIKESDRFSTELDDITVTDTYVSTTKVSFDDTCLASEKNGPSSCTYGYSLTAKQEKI
# Sequence of rat Glycine Receptor, Strychnine-sensitive (GlyRStrySens), Glra1 (gene 25674) (P07727 whole entry, looked up): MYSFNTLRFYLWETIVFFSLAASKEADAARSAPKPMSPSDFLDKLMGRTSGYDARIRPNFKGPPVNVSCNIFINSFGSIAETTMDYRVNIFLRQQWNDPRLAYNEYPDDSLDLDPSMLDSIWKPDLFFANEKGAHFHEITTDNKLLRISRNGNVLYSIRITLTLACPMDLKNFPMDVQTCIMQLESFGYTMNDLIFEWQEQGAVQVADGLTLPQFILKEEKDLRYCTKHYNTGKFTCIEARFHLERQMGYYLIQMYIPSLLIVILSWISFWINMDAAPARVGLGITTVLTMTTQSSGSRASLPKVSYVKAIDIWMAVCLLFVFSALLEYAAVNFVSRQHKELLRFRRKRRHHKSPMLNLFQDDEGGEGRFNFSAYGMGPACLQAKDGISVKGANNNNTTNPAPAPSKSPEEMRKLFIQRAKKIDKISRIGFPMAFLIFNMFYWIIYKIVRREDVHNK
smiles,measurement,setting,value
Cc1nc(-c2ccc3c(c2)CCN(CCC2CCC(NC(=O)/C=C/c4ccc(F)cc4)CC2)CC3)no1 (stereo not given),AC50,[1],0.265 µM (active)
same,outcome,[2],inactive
same,AC50,[3],216 nM (active)
Oc1ccc2c(c1)OC[C@@H](N1CCC(O)(c3ccc(F)cc3)CC1)[C@H]2O,outcome,[1],inactive
same,outcome,[4],inactive
same,outcome,[5],inactive
same,outcome,[2],inactive
CCCCC(CC)COC(=O)CC(C(=O)OCC(CC)CCCC)S(=O)(=O)O (stereo not given),outcome,[1],inactive
same,AC50,[4],38.3 µM (active)
same,AC50,[6],9.22 µM (active)
same,outcome,[7],inactive
Cc1oc(-c2ccccc2)nc1CCOc1cccc2c1ccn2CCC(=O)O,AC50,[6],46.5 µM (active)
CN1CCN(Cc2cc(-c3ccc4[nH]c(=O)oc4c3)co2)[C@@H](c2ccc(F)cc2)C1,AC50,[8],15 µM (active)
same,AC50,[1],7.72 µM (active)
same,outcome,[9],inactive
same,AC50,[2],5.34 µM (active)
same,AC50,[3],445 nM (active)
NC(=O)Cn1c(=O)cc(CCN2CCN(c3nccc4sccc34)CC2)c2ccc(F)cc21,outcome,[1],inactive
same,AC50,[10],1.77 µM (active)
same,AC50,[6],1.6 µM (active)
same,AC50,[3],1820 nM (active)
Nc1ccc2c(c1)C(=O)c1ccccc1C2=O,outcome,[10],inactive
COc1ccc(S(=O)(=O)N2C(=O)[C@@](c3ccccc3OC)(N3C[C@H](O)C[C@H]3C(=O)N(C)C)c3cc(Cl)ccc32)c(OC)c1,AC50,[1],39.6 µM (active)
same,AC50,[11],10.4 µM (active)
same,AC50,[2],3.53 µM (active)
CC(C)(C)c1cc(O)c(C(C)(C)C)cc1O,outcome,[5],inactive
same,outcome,[12],inactive
CC=Cc1ccc(O)c(OC)c1,AC50,[10],17.2 µM (active)
same,AC50,[6],3.55 µM (active)
same,outcome,[13],inactive
CC(C)c1ccc(C(=O)N=C(N)N)cc1S(C)(=O)=O,AC50,[1],34 µM (active)
same,AC50,[10],12.3 µM (active)
same,outcome,[6],inactive
same,outcome,[7],inactive
Cc1ccc(C(C)C)c(O)c1,AC50,[10],18.3 µM (active)
same,outcome,[6],inactive
same,outcome,[12],inactive
Cc1ccc(C)c(O)c1C,outcome,[14],inactive
CCOC(=O)CCC(=O)OCC,outcome,[1],inactive
Cc1cccc(Nc2cc(Cl)nc(SCC(=O)O)n2)c1C,AC50,[10],6.49 µM (active)
